Test results from PubChem BioAssay AID686978 (National Center for Advancing Translational Sciences (NCATS), 2013).
Several values for one entry are separate records, joined by “and”; a condition that tells them apart may be missing. Equal values may be shown once. The campaign covered roughly 420,000 compounds. About 64,000 (15%) were called active. Not shown: some 27% with an inconclusive outcome. The call rests on the fitted dose curve; in most records, active means well fitted inhibition curve with a large enough effect; inconclusive means small, poorly fitted or top-dose-only effect; inactive means flat fitted curve, though single readings scatter. Only a sample is shown. Where a call stands in place of a potency, no number is given. Where a structure was tested more than once in an assay, its records may differ in their call.

Assay: qHTS for Inhibitors of human tyrosyl-DNA phosphodiesterase 1 (TDP1): qHTS in cells in absence of CPT; further: nearly all actives have a fitted effect of over 55% in size
Conditions: DT40 Tdp1-/- hTDP1 cells, no CPT, ATP luminescence, 48 h; activity change, negative = growth inhibition: at 46.2 µM (top of the series)
Outline: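 Chicken DT40 Tdp1-/- cells stably complemented with human TDP1 were seeded at 400 cells/well with DMSO in place of 20 nM camptothecin. After compound pinning, cells grew at least 48 hr at 37 °C; viability read by CellTiter-Glo luminescence.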
Potency means the concentration at half of the fitted maximal effect.

Compound	Potency
Cc1nnc(SCC(=O)Nc2cccc(N)c2)n1-c1ccccc1	inactive
CN(CC(=O)Nc1ccc(F)cc1)CC(=O)N1CCCCC1	inactive
O=C(CSc1nnc(-c2cccs2)n1-c1ccccc1)NCc1ccco1	inactive
O=C1COc2ccc(S(=O)(=O)Nc3ccc(OC(F)(F)F)cc3)cc2N1	inactive
Cc1cc([N+](=O)[O-])ccc1NS(=O)(=O)c1ccccc1	23.1 µM (active)
CC1(C)C2CC=C(/C=N/NC(=O)C3CC3)C1C2 (stereo not drawn)	inactive
COc1ccc(OCCn2ccnc2C)cc1	inactive
Cc1nnc(SCC(=O)NCc2ccccc2)s1	inactive
CC1CC(=O)Nc2ccccc2N1S(=O)(=O)c1cccs1 (stereo not drawn)	inactive
CC(=O)c1sc(NC(=O)c2cccc3ccccc23)nc1C	inactive
COCCOCCn1cnc2ccccc21	inactive
O=C(Nc1ccccc1-c1ccccc1)c1ccccc1[N+](=O)[O-]	inactive
Cc1ccccc1-c1nc(CS(=O)(=O)CC(=O)NC(C)c2ccccc2)c(C)o1 (stereo not drawn)	inactive and 16.4 µM (active)
Cc1ccc2[nH]c(=O)c(CN(CC3COCCO3)C(=O)Nc3ccccc3C)cc2c1 (stereo not drawn)	inactive
CN(C(=O)COC(=O)c1cc(=O)[nH]c2ccccc12)C1CCCCC1	inactive
O=C(CSc1nc2[nH]ncc2c(=O)n1-c1ccccc1)N1CCCc2ccccc21	inactive
Cc1cccc(NC(=O)C(C)N2C(=O)C3C4CC(C(Br)C4Br)C3C2=O)c1 (stereo not drawn)	inactive
Cc1cccc(C)c1NC(=O)CNC(=O)C1CCCC1	inactive
CN(CCc1cn[nH]c1)C(=O)CC1C(=O)NCCN1Cc1cccc(Oc2ccccc2)c1 (stereo not drawn)	inactive
Cc1ccc(S(=O)(=O)CC(=O)NC(C)c2ccccc2)cc1 (stereo not drawn)	inactive
O=C(O)c1cscn1	inactive
COc1ccc(-c2nnc(SC(C)C#N)o2)cc1 (stereo not drawn)	inactive
O=C1OCCOC2CCCc3oc(-c4ccccc4)c1c32 (stereo not drawn)	inactive
O=S(=O)(c1cccc(C(F)(F)F)c1)N1CCN(c2nc(-c3cccs3)nc3ccccc23)CC1	inactive
CCCCn1c(N)c(N(CCOC)C(=O)c2sc3ccccc3c2Cl)c(=O)[nH]c1=O	inactive
CC(C)C[C@@H](CO)N1CCN(Cc2ccc(O)cc2)CCC1=O	inactive

Compound	Potency
COc1ccc(C(=O)CN2C(=O)NC3(CCc4ccccc43)C2=O)c(OC)c1 (stereo not drawn)	inactive
O=S(=O)(NCC(c1ccco1)N1CCOCC1)c1cc(F)ccc1F (stereo not drawn)	inactive
COc1ccc(/C=N/Nc2ccccc2C(=O)O)cc1	inactive
CCNC(=O)C1(C)CCCN(C(=O)c2ccc3ccccc3n2)C1 (stereo not drawn)	inactive
CN(c1cccc(NC(=O)Nc2ccc(Cl)cc2)c1)S(C)(=O)=O	25.9 µM (active)
CCCCn1nc(C(=O)OCC(=O)Nc2sccc2C(N)=O)c2ccccc2c1=O	inactive
Cc1cc(OC(=O)c2ccccc2)c([N+](=O)[O-])c(=O)[nH]1	inactive
CSc1ncc(C(=O)NCc2ccccc2Cl)c(C(F)(F)F)n1	inactive
CN(Cc1ccccc1)c1nc2c(c(=O)[nH]c(=O)n2C)n1CCSc1nc2ccccc2[nH]1	inactive
O=C(COC(=O)c1cccc(Cl)c1)NC1CCCCCCC1	inactive
N#Cc1c(NCCO)ccc([N+](=O)[O-])c1NCCO	inactive
Cc1cccc(C)c1NC(=O)N1CC=C(n2c(=O)[nH]c3ccccc32)CC1	20.6 µM (active)
O=C(NCc1ccccc1)C1CCCN(S(=O)(=O)c2cccs2)C1 (stereo not drawn)	inactive
C/C(CC(C)C)=N\Oc1nc(C)cc(C)n1	inactive
CCCc1cc(=O)n2[nH]c(C)c(-c3ccc(Cl)cc3)c2n1	14.6 µM (active)
Cc1ccc(-c2noc(-c3nnn(-c4cccc(C(F)(F)F)c4)c3N)n2)cc1	inactive
N#Cc1nc(/C=C/c2ccc(F)cc2)oc1NC1CCCCC1	inactive
O=C(COC(=O)c1ccc([N+](=O)[O-])cc1Cl)NC(=O)c1ccccc1	inactive
O=C(c1ccco1)N1CCN(C(=O)C2c3ccccc3Oc3ccccc32)CC1	inactive
CCC(c1nnnn1Cc1ccco1)N(CCc1ccccc1)Cc1cc2ccc(OC)cc2[nH]c1=O (stereo not drawn)	29.1 µM (active)
Cc1ccc(-n2ncc3c(Nc4cccc(C(=O)O)c4)ncnc32)cc1	inactive
C=CCNC(=O)c1cc2nc(C3CC3)cc(C(F)F)n2n1	inactive
Cc1ccc(Oc2nc3ccccc3n3c(C)nnc23)cc1	inactive
CNc1nnc(-c2ccco2)s1	inactive
CCc1ccc(NC(=O)NC(C)c2ccc3c(c2)OCO3)cc1 (stereo not drawn)	inactive
CSCCC(NC(=O)c1ccccc1)C(=O)N1CCCCCCC1 (stereo not drawn)	inactive

Compound	Potency
Cc1ccc2c(C(=O)CN3CCCC3)c(C)[nH]c2c1	inactive
COCCn1cnnc1SCC(=O)Nc1cccc(S(=O)(=O)N2CCCCC2)c1	inactive
CCOC(=O)C1CCCN(C(=O)c2cccc(S(=O)(=O)N3CCOCC3)c2)C1 (stereo not drawn)	inactive
CC(C)N(C(=O)Cn1cc(S(=O)(=O)CC(=O)N2CCOCC2)c2ccccc21)C(C)C	inactive
O[C@H]1C[C@H](c2ccc(Cl)cc2)N(Cc2cccs2)C[C@@H]1n1cc(C2CC2)nn1	14.6 µM (active)
O=C(NCCN1CCN(Cc2ccccc2)CC1)c1cc2c(=O)[nH]c3ccccc3c2s1	25.9 µM (active)
CCc1c(C)sc(NC(=O)OC)c1C(=O)N1CCOCC1	inactive
Cc1cccc(CSc2nnc(NC(=O)CSc3nnc(C)s3)s2)c1	inactive
Cc1ccsc1-c1cc(C(=O)O)c2c(ccc3ccccc32)n1	inactive
CCOC(=O)c1ccc(NC(=O)CCS(=O)(=O)c2ccc(C)cc2)cc1	20.6 µM (active)
Cc1cccc(OCC(O)CN2CCN(CCN3C(=O)c4cccc5cccc(c45)C3=O)CC2)c1C (stereo not drawn)	25.9 µM (active)
O=C(NCCN1CCOCC1)c1cc(-c2cccs2)nc2ccccc12	inactive
O=C(c1ccc2c(c1)N(Cc1ccccc1)C(=O)c1ccccc1S2(=O)=O)N1CCC(Cc2ccccc2)CC1	5.8 µM (active)
Cc1c(Cc2ccccc2)c(=O)oc2cc(OCC(N)=O)ccc12	inactive
COc1ccc2c(c1)CCc1c(C(=O)Nc3c(C)n(C)n(-c4ccccc4)c3=O)noc1-2	inactive
Cc1ccc(Cl)cc1N1CCN(C(=O)c2cn(C)c3ccc(S(=O)(=O)N(C)C4CCCCC4)cc3c2=O)CC1	inactive
COc1ccc(/C=C2\SC(=S)N(CCC(=O)Nc3ccccn3)C2=O)cc1OC	inactive
COc1ccc(S(=O)(=O)N(C)C)cc1NC(=O)CSc1ncccn1	13 µM (active)
CN1CCN(Cc2c(O)ccc3c2oc(=O)c2ccccc23)CC1	11.6 µM (active)
CCOC(=O)c1ccc(NC(=O)c2cc(=O)[nH]c3ccccc23)cc1	inactive
COc1ccccc1OCCOc1ccc(/C=C2\C(=N)N3N=C(C)SC3=NC2=O)cc1	inactive
O=C(NCN1CCN(CCO)CC1)c1cnccn1	inactive
Cc1ccc(C(=O)NCC(=O)NC2CC2)cc1	inactive
COc1ccc(CCNC(=O)/C(C#N)=C2\N=C(NC(=O)c3cccs3)c3ccccc32)cc1	10.3 µM (active)
COc1cccc(-c2ccc3c(c2)S(=O)(=O)c2cccc(C(=O)O)c2C3=O)c1OC	inactive
CN(C)/C=C(/C(=O)c1ccc(Cl)cc1)S(=O)(=O)c1ccccc1	inactive

Compound	Potency
COc1cc(OC)c(S(=O)(=O)Nc2ccccc2C(=O)O)cc1S(=O)(=O)Nc1ccccc1C(=O)O	inactive
Cc1nnc2n1N=C(c1ccc3c(c1)NC(=O)CO3)CS2	inactive
CCCCc1ccc(NC(=S)NCCCN2CCOCC2)cc1	inactive
O=C(CC(n1cncn1)C(Cl)(Cl)Cl)c1ccc([N+](=O)[O-])cc1 (stereo not drawn)	14.6 µM (active)
O=C(CSc1nnc2ccccn12)c1ccccc1	inactive
Cc1ccc(N2CCN(c3ccc(C)cc3)C2c2ccccn2)cc1	inactive
O=C(Nc1ccccc1)c1ccco1	inactive
CC(=O)Nc1cccc(C(=O)OCC(=O)Nc2nnc(-c3ccccc3)o2)c1	inactive
CN1/C(=C\C(=O)c2cccnc2Cl)C(C)(C)c2ccccc21	16.4 µM (active)
O=S(=O)(c1ccc(F)cc1)N1CCN(C(=S)NC2CCCC2)CC1	inactive
FC(F)(F)c1nnc2ccc(N3CCN(c4ccccc4)CC3)nn12	inactive
O=C(N/N=C/c1c[nH]c2ccccc12)c1cc2ccccc2o1	14.6 µM (active)
Cc1ccc(CCCOC(=O)C[N+]2(C)CCCC2)cc1	inactive
Cc1noc(C)c1C(=O)OC(C)C(=O)Nc1ccc2c(c1)OCO2 (stereo not drawn)	inactive
c1ccc(CNc2ncnc3[nH]ncc23)cc1	23.1 µM (active)
C/C(=C\C(=O)c1cccnc1)Nc1ccc(C)c(C)c1	inactive
COc1ccc(OCC(=O)Nc2nnc(-c3ccco3)s2)cc1	inactive
NC(=O)Cn1c(=O)oc2ccccc21	inactive
CN(C)c1ccc(S(=O)(=O)NCC(=O)NCC2CCCCC2)cc1[N+](=O)[O-]	inactive
CCOC(=O)c1cc2c(nc1NC(=S)Nc1ccccc1)CC(C)(CC)OC2 (stereo not drawn)	inactive
Cc1cc(NS(=O)(=O)c2ccc(NC(=O)c3cccc(OC(F)F)c3)cc2)nc(C)n1	inactive
CN=C(NC#N)NCCSCc1nc[nH]c1C	inactive
CCc1ccccc1NC(=O)c1ccc2c(c1)CCN2S(C)(=O)=O	inactive
CC(Nc1nc(N2CCOCC2)nc2ccccc12)c1ccccc1 (stereo not drawn)	18.4 µM (active)
CC(=O)c1cc2c(cc1N)OCO2	inactive
